Results filed as inconclusive are left out. The source made the active and inactive calls. Unless noted, calls come from the whole dose curve.
Tests used:
[1] = qHTS assay to identify small molecule agonists of the sonic hedgehog signaling (Shh) pathway (AID 1259368);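 note: NIH/3T3-derived 3T3Gli1-Luc cells carrying a stable Gli1-driven firefly luciferase reporter; series mostly up to about 92 µM; nearly all actives have a fitted effect of over 15% in size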
In short: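 NIH/3T3-derived 3T3Gli1-Luc cells with stably integrated Gli1-driven firefly luciferase, 2,000 cells/well, compounds added after 4 hr. Incubated 24 hr at 37C, 5% CO2; luminescence read after 30 min with luciferase reagent at room temperature.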

[2] = qHTS assay to identify small molecule antagonists of the sonic hedgehog signaling (Shh) pathway (AID 1259369); note: nearly all actives have a fitted effect of over 45% in size
In short: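 NIH/3T3-derived Gli1-Luc reporter cells plated 4 h, dosed with compound, then stimulated with conditioned medium for 24 h at 37 C. Firefly luciferase luminescence read after 30 min with detection reagent at room temperature.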

[3] = target: Estrogen receptor beta (Homo sapiens) (UniProt Q92731); assay: qHTS assay to identify small molecule agonists of the estrogen receptor beta (ER-beta) signaling pathway (AID 1259377; active = well fitted activation curve with a large enough effect in the signal ratio in the repeat runs, not every such curve was filed as active; the % refers to the signal ratio)
In short: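 HEK293T ER-beta-UAS-bla; 2% charcoal-stripped FBS; cells pre-incubated 6 hr, compound 16 hr, 37C/5% CO2; LiveBLAzer B/G FRET substrate 2 h RT; fluorescence intensity read.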

[4] = qHTS assay to identify small molecule agonists of the androgen receptor (AR) signaling pathway in the presence of an antagonist - cell viability counter screen (AID 1259379; active = well fitted curve in the direction sought with a large enough effect in the repeat runs; an effect the other way counts as inactive or inconclusive;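 note: MDA-kb2 human breast cancer cells carrying an MMTV luciferase reporter; series mostly up to about 92 µM; nearly all actives have a fitted effect of over 25% in size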)
In short: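 MDA-kb2 cells (MMTV-luciferase, AR/GR), 3,000/well, 5 h attachment, then 3.0 µM nilutamide (final) and compounds at 15 concentrations. Viability by CellTiter-Fluor fluorescence after 16 h at 37 °C, 0% CO2, in the reporter wells.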

[5] = qHTS assay to identify small molecule agonists of the estrogen receptor beta (ER-beta) signaling pathway - cell viability counter screen (AID 1259380; active = well fitted curve in the direction sought with a large enough effect in the repeat runs; an effect the other way counts as inactive or inconclusive; note: nearly all actives have a fitted effect of over 30% in size)
In short: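 ER-beta-UAS-bla HEK293T cells in medium with 2% charcoal-stripped FBS, pre-incubated 6 hr, then treated 16 hr at 37C. Cytotoxicity read in the same wells by CellTiter-Glo luminescence after 30 min at room temperature.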

[6] = target: Androgen receptor (Homo sapiens) (UniProt P10275); assay: qHTS assay to identify small molecule agonists of the androgen receptor (AR) signaling pathway in the presence of an antagonist (AID 1259381); note: nearly all actives have a fitted effect of over 15% in size
In short: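 MDA-kb2 cells carrying MMTV-luciferase (AR/GR responsive), 3,000 cells/well, co-treated with 3.0 uM nilutamide final. Compounds at 15 concentrations, 16 hr at 37C without CO2. Luciferase luminescence read after 30 min with ONE-Glo.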

[7] = qHTS assay to identify small molecule antagonists of the estrogen receptor beta (ER-beta) signaling pathway - cell viability counter screen (AID 1259382; active = well fitted curve in the direction sought with a large enough effect in the repeat runs; an effect the other way counts as inactive or inconclusive;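 note: HEK293T cells carrying ER-beta-UAS-bla reporter stimulated with estradiol; series mostly up to about 92 µM; nearly all actives have a fitted effect of over 55% in size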)
In short: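 ER-beta-UAS-bla HEK293T cells in 2% charcoal-stripped FBS medium, treated with compound plus 1 nM 17-beta-estradiol for 16 h at 37C. Viability read by CellTiter-Glo luminescence after 30 min at room temperature in the same wells.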

[8] = target: Estrogen receptor (Homo sapiens) (UniProt P03372); assay: qHTS assay to identify small molecule agonists of the estrogen receptor alpha (ER-alpha) signaling pathway in the presence of an antagonist (AID 1259383); note: top concentration of the series differs between compounds; nearly all actives have a fitted effect of over 15% in size
In short: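 VM7Luc4E2 cells express endogenous full-length ER-alpha with an ERE-luciferase reporter and were hormone-deprived for 5 days. Compounds at 15 concentrations were added with 10.0nM ICI-182,780 for 22hr at 37C. Luminescence was read with ONE-Glo.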

[9] = qHTS assay to identify small molecule agonists or antagonists of the thyroid stimulating hormone receptor (TSHR) signaling pathway - wild type cell line counter screen (AID 1259384)
In short: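 Counter screen in untransfected Hek293: compounds (15-point titration, triplicate) plus phosphodiesterase inhibitor Ro20-1724 added after 18 h plating; 30 min RT. Intracellular cAMP via competitive d2/cryptate immunoassay, 1 h incubation.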

[10] = target: Thyrotropin receptor (Homo sapiens) (UniProt P16473); assay: qHTS assay to identify small molecule antagonists of the thyroid stimulating hormone receptor (TSHR) signaling pathway (AID 1259385); note: nearly all actives have a fitted effect of over 20% in size
In short: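 Antagonist mode: compound-treated TSHR-expressing HEK293 cells were stimulated with 1.5 ng/mL TSH (final) in presence of Ro20-1724 for 30 min at RT. HTRF cAMP detection after 1 h; each compound tested at 15 concentrations, triplicate.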

[11] = qHTS assay to identify small molecule agonists of the estrogen receptor alpha (ER-alpha) signaling pathway in the presence of an antagonist - cell viability counter screen (AID 1259386; active = well fitted curve in the direction sought with a large enough effect in the repeat runs; an effect the other way counts as inactive or inconclusive;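 note: series mostly up to about 92 µM; cells exposed to compounds for 22 h at 37 °C before the viability read; nearly all actives have a fitted effect of over 30% in size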)
In short: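 Cell viability in VM7Luc4E2 cells (endogenous full-length ER-alpha) measured by CellTiter-Fluor fluorescence in the same wells as the luciferase screen. Cells pre-cultured 5 days in charcoal-stripped serum, then treated 22 h with compounds at 15 concentrations plus 10.0nM ICI-182,780.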

[12] = target: Progesterone receptor (Homo sapiens) (UniProt P06401); assay: qHTS assay to identify small molecule agonists of the progesterone receptor (PR) signaling pathway (AID 1346784); note: nearly all actives have a fitted effect of over 30% in size
In short: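 Beta-lactamase reporter read-out: after 16 hr compound treatment at 37C and a further 2 hr at room temperature with LiveBLAzer B/G FRET substrate, fluorescence was measured in PR-UAS-bla HEK 293T cells grown in 2% charcoal-stripped serum.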

[13] = target: Progesterone receptor (Homo sapiens) (UniProt P06401); assay: qHTS assay to identify small molecule antagonists of the progesterone receptor (PR) signaling pathway (AID 1346795; active = well fitted inhibition curve with a large enough effect in the signal ratio in the repeat runs, not every such curve was filed as active; the % refers to the signal ratio)
In short: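 Read-out is fluorescence from the LiveBLAzer B/G FRET substrate, cleaved by a UAS-controlled beta-lactamase in PR-UAS-bla HEK293T cells after 16 hr exposure to compound plus 1 nM promegestone (final), followed by 2 hr at room temperature.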

[14] = qHTS assay to identify small molecule antagonists of the progesterone receptor (PR) signaling pathway - cell viability counter screen (AID 1346798; active = well fitted curve in the direction sought with a large enough effect in the repeat runs; an effect the other way counts as inactive or inconclusive;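 note: HEK293T PR-UAS-bla cells stimulated with the agonist R5020; series mostly up to about 92 µM; nearly all actives have a fitted effect of over 50% in size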)
In short: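 HEK293T PR-UAS-bla, 2% charcoal-stripped FBS; 4 hr pre-plate; cpd + R5020, 16 h 37C; LiveBLAzer read first; then CellTiter-Glo 30 min RT, luminescence.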

[15] = qHTS assay to identify small molecule agonists of the progesterone receptor (PR) signaling pathway - cell viability counter screen (AID 1346799); note: nearly all actives have a fitted effect of over 45% in size
In short: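 Luminescence from CellTiter-Glo, added after the beta-lactamase FRET read in the same wells, gave cytotoxicity in PR-UAS-bla HEK293T cells treated with compounds for 16 hr at 37C.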

[16] = qHTS assay to identify small molecule antagonists of the TGF-beta/Smad signaling pathway - cell viability counter screen (AID 1346824; active = well fitted curve in the direction sought with a large enough effect in the repeat runs; an effect the other way counts as inactive or inconclusive; note: nearly all actives have a fitted effect of over 50% in size)
In short: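 Cytotoxicity counter-screen run in the same wells as the beta-lactamase Smad reporter read: CellTiter-Glo luminescence after 30 min at room temperature. HEK 293T SBE-bla cells had 5 hr compound exposure at 37 C with TGF-beta1 (0.25 ng/mL stock).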

[17] = qHTS assay to identify small molecule agonists of the TGF-beta/Smad signaling pathway - cell viability counter screen (AID 1346829; active = well fitted curve in the direction sought with a large enough effect in the repeat runs; an effect the other way counts as inactive or inconclusive; note: top concentration of the series differs between compounds; nearly all actives have a fitted effect of over 45% in size)
In short: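 Same-well cytotoxicity: CellTiter-Glo added after the 2 hr room-temperature beta-lactamase substrate step, luminescence measured 30 min later; cells had 5 hr of compound at 37 C.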

[18] = qHTS assay to identify small molecule agonists of the TGF-beta/Smad signaling pathway (AID 1346859; active = well fitted activation curve with a large enough effect in the signal ratio in the repeat runs, not every such curve was filed as active; the % refers to the signal ratio; note: series mostly up to about 77 µM)
In short: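 SBE-bla HEK 293T, 4,000 cells/well, plated o/n; cpd in DMSO, 5 hr, 37 C/5% CO2; B/G FRET substrate 2 hr RT; ex 405, em 460/530 nm.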

[19] = target: Thyrotropin-releasing hormone receptor (Homo sapiens) (UniProt P34981); assay: qHTS assay to identify small molecule antagonists of the thyrotropin-releasing hormone receptor (TRHR) signaling pathway (AID 1346877; active = well fitted inhibition curve with a large enough effect in the repeat runs, not every such curve was filed as active; note: series mostly up to about 51 µM)
In short: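 TRHR-expressing HEK293 cells loaded with calcium dye for 2 h at 37 C; compounds pre-incubated 5 min at room temperature before TRH challenge at 1 nM final. Intracellular calcium fluorescence read kinetically for 3 min; 15 concentrations in triplicate.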

[20] = target: Estrogen receptor beta (Homo sapiens) (UniProt Q92731); assay: qHTS assay to identify small molecule antagonists of the estrogen receptor beta (ER-beta) signaling pathway (AID 1259378; active = well fitted inhibition curve with a large enough effect in the signal ratio in the repeat runs, not every such curve was filed as active; the % refers to the signal ratio)
In short: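 Antagonist mode: compounds added to beta-lactamase reporter HEK293T ER-beta-UAS cells stimulated with E2 (1nM final), 16 hr at 37C. LiveBLAzer B/G FRET substrate, 2 hours room temperature, fluorescence read-out.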

Measured: Potency

Sequence of Thyrotropin-releasing hormone receptor (Homo sapiens) (P34981 whole entry, looked up): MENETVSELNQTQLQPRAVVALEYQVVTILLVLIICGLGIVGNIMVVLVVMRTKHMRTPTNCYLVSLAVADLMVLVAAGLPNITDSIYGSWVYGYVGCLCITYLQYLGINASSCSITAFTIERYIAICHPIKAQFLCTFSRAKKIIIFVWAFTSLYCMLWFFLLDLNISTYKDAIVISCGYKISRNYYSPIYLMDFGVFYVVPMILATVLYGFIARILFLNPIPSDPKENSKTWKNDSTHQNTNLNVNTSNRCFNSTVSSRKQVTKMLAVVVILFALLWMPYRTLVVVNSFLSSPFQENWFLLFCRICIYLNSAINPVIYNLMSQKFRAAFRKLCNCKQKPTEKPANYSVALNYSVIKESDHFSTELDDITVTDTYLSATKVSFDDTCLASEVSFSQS
Sequence of Androgen receptor (Homo sapiens) (P10275 whole entry, looked up): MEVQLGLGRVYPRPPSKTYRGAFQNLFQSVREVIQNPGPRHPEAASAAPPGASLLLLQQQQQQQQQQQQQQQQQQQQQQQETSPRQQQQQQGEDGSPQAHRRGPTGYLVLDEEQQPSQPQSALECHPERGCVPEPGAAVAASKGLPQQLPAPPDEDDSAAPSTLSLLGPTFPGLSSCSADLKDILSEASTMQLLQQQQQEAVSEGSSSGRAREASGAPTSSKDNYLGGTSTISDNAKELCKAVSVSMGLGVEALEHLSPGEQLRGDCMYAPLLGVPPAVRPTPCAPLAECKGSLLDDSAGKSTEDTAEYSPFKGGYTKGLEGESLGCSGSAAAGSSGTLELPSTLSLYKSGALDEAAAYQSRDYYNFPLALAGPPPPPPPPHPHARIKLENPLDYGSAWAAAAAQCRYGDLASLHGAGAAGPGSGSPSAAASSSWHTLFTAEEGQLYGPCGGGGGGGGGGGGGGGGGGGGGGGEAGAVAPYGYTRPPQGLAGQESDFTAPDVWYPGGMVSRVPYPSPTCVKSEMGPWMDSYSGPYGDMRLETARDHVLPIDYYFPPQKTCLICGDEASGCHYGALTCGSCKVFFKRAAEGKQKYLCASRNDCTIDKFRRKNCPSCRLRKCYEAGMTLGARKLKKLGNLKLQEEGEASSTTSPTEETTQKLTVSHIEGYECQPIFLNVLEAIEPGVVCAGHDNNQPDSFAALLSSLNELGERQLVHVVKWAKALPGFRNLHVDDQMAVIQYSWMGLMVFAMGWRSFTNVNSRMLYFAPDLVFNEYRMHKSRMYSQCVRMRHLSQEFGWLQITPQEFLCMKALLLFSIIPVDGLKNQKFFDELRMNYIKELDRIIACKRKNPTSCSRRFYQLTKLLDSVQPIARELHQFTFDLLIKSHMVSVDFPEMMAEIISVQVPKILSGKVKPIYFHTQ
Sequence of Estrogen receptor (Homo sapiens) (P03372 whole entry, looked up): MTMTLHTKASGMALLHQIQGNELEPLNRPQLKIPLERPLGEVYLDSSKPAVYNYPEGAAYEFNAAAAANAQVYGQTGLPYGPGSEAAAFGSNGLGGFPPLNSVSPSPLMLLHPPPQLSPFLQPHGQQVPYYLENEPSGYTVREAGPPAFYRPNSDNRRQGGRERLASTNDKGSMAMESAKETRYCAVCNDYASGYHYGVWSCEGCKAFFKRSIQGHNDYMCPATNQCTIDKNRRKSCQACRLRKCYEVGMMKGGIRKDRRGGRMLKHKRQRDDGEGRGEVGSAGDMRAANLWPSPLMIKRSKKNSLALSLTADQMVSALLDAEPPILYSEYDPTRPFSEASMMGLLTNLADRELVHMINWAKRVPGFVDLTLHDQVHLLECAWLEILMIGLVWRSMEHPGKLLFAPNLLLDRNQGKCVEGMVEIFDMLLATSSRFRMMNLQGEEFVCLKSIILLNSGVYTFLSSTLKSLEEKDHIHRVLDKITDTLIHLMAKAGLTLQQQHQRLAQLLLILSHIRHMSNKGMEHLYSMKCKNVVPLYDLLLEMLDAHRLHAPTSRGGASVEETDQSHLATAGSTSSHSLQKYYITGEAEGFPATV
Sequence of Estrogen receptor beta (Homo sapiens) (Q92731 whole entry, looked up): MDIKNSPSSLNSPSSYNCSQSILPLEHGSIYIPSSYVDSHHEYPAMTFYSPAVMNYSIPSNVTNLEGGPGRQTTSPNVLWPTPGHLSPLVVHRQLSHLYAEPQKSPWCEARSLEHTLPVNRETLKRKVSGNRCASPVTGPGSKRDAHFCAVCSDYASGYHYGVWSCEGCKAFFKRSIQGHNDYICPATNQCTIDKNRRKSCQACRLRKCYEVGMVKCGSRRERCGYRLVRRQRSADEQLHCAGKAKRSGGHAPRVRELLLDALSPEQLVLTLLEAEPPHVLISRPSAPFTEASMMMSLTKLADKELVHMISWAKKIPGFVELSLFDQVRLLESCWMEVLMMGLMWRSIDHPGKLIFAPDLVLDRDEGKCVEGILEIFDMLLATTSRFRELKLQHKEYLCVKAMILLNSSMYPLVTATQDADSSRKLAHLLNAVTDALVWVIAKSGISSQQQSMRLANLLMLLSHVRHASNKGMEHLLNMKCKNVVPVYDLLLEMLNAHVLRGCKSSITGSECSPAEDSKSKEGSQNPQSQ
Sequence of Progesterone receptor (Homo sapiens) (P06401 whole entry, looked up): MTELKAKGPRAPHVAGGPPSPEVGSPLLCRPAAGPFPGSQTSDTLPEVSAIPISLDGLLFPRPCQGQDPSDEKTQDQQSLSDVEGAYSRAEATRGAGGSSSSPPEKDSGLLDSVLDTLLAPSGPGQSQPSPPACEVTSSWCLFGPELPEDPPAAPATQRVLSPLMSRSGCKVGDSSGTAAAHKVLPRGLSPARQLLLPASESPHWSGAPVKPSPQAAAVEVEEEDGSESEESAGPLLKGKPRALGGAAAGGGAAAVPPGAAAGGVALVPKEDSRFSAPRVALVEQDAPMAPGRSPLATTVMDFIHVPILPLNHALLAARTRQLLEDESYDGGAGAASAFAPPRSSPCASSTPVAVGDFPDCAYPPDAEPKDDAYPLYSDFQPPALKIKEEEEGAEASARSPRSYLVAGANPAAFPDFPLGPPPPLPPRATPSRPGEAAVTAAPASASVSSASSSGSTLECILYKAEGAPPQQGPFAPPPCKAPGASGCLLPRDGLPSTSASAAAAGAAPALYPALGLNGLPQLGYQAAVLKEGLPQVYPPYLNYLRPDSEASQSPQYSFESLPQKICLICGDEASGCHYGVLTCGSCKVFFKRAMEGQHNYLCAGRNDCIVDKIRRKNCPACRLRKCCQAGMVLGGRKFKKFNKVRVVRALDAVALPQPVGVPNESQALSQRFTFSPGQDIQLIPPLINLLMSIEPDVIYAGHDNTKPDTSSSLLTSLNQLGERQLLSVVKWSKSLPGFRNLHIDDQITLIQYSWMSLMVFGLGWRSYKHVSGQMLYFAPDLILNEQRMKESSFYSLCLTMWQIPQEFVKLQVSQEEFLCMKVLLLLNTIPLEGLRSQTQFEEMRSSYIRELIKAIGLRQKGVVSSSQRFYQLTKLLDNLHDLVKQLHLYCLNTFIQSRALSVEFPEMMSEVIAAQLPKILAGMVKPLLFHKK
Sequence of Thyrotropin receptor (Homo sapiens) (P16473 whole entry, looked up): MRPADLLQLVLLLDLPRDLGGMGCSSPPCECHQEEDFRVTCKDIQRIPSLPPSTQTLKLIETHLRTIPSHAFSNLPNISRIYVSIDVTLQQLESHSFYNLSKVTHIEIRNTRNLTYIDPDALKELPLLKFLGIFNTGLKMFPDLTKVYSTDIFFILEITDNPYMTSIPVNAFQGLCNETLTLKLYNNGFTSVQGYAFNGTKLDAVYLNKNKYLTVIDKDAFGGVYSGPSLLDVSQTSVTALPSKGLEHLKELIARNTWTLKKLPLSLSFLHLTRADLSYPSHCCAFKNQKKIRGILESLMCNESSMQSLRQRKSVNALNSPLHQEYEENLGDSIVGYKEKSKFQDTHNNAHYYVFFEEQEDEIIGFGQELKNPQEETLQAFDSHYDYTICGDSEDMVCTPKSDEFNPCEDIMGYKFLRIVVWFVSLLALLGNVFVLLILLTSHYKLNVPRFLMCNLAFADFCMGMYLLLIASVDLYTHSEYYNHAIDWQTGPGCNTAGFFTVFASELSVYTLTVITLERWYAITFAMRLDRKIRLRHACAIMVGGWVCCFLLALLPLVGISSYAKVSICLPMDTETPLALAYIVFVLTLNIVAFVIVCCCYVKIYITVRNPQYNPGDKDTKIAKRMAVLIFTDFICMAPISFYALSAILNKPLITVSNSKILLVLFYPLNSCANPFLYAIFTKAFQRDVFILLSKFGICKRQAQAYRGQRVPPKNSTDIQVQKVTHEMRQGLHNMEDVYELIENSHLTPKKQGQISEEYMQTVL

CS(=O)(=O)O
not listed: [20]
inactive: all other assays above

NC(=O)c1cn(Cc2c(F)cccc2F)nn1
not listed: [6] | [8] | [19]
inactive: all other assays above

CC(C)(O)C(=O)c1ccccc1
not listed: [4] | [13] | [15]
inactive: all other assays above

COC(=O)NN
not listed: [4] | [6] | [11]
inactive: all other assays above

NC(CSCC(=O)O)C(=O)O (stereo unspecified)
not listed: [6] | [9] | [10] | [12]
inactive: all other assays above

COC(=O)c1ccc(C)cc1C1=NC(C)(C(C)C)C(=O)N1 (stereo unspecified)
not listed: [6] | [8] | [9] | [10] | [11]
inactive: all other assays above

CC[N+](C)(C)c1cccc(O)c1
not listed: [5] | [6] | [8] | [13] | [19]
inactive: all other assays above

CC(C)CNCC(C)C
not listed: [6] | [8] | [17] | [20]
inactive: all other assays above

C/C=C(\C)C#N
not listed: [3] | [4] | [6]
inactive: all other assays above

CC(=O)OCC(CCn1cnc2cnc(N)nc21)COC(C)=O
not listed: [4] | [13] | [14] | [20]
inactive: all other assays above

OC1CCCCC1c1ccccc1 (stereo unspecified)
not listed: [4] | [11] | [17] | [20]
inactive: all other assays above

O=C[C@H](O)[C@@H](O)[C@H](O)[C@H](O)CO
not listed: [6] | [20]
inactive: all other assays above

CN1CC(=O)NC1=N
not listed: [4] | [8] | [15] | [20]
inactive: all other assays above

Brc1c(NC2=NCCN2)ccc2nccnc12
not listed: [3] | [5] | [6] | [8] | [15] | [19]
inactive: all other assays above

CCO/C([O-])=N/c1c[n+](N2CCOCC2)no1
not listed: [4] | [6] | [20]
inactive: all other assays above

Reference: PubChem BioAssay (Tox21)
